Laboratory results from the supplement of paper PMC11732987, “Enantioselective OTUD7B fragment discovery through chemoproteomics screening and high-throughput optimisation” (Communications Chemistry, 2025).

Key:
Experiment in all cases: log2 ratio of Biotin-Ahx-Ub-VS probe labelling (fragment/DMSO); higher = less target engagement (more negative = stronger competition), active = hit call of the paper (q ≤ 0.05, log2 ratio ≤ -1)
Settings in all cases: compound concentration: 200 uM; treatment time: 3 h
USP42 = biological target: T1, USP42 (UniProt Q9H9J4)
T1 sequence (whole entry): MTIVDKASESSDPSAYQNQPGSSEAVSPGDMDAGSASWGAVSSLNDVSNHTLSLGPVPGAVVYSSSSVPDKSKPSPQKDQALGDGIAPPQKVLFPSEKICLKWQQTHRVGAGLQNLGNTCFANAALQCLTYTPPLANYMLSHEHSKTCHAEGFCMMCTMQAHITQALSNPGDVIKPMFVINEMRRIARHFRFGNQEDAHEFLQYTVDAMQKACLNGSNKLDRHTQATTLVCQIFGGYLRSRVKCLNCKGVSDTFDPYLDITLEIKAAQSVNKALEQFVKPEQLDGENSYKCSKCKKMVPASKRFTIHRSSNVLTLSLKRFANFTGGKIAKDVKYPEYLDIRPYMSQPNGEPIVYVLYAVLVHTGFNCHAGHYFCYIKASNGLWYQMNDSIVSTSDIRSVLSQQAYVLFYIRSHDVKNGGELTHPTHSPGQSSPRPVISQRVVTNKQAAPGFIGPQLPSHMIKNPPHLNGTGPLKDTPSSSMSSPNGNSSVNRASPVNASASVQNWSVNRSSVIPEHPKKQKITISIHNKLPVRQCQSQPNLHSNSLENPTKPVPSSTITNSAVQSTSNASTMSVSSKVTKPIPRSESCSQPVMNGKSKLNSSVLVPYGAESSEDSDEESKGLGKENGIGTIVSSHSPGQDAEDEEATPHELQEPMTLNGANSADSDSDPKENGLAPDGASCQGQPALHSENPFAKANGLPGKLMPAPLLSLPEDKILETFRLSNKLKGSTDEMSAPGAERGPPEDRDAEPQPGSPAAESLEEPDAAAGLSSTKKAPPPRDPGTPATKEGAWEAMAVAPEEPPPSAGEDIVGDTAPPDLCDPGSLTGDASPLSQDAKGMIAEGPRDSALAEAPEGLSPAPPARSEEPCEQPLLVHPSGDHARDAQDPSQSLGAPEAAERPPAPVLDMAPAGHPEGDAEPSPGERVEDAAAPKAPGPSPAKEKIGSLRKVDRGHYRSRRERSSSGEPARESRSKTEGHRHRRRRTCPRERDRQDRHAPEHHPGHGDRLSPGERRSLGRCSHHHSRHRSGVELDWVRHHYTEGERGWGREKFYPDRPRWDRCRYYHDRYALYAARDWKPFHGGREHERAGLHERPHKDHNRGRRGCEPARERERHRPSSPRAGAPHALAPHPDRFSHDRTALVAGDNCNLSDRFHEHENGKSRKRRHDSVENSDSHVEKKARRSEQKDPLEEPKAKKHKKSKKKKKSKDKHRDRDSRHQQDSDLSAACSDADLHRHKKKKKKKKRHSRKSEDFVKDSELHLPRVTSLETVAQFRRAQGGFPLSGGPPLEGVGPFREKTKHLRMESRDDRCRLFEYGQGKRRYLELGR
Outline: (§1)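 HEK293T lysate (495 µg per sample, in Tris/CHAPS/IGEPAL buffer with protease inhibitors) was exposed in triplicate for 3 h to fragment at 200 µM or to vehicle, then to Biotin-Ahx-Ub-VS at 0.5 µM final for 1 h. Labelled DUBs were enriched on NeutrAvidin, digested with LysC and trypsin, and analysed by diaPASEF LC-MS/MS. Spectronaut label-free quantities were normalised to the global median, and values are average log2 ratios of fragment over vehicle from an unpaired t-test. Only proteins with ≥2 unique peptides were used.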

USP46 = USP46 (UniProt P62068)
Outline: as §1

USP47 = biological target: T2, USP47 (UniProt Q96K76)
T2 sequence (whole entry): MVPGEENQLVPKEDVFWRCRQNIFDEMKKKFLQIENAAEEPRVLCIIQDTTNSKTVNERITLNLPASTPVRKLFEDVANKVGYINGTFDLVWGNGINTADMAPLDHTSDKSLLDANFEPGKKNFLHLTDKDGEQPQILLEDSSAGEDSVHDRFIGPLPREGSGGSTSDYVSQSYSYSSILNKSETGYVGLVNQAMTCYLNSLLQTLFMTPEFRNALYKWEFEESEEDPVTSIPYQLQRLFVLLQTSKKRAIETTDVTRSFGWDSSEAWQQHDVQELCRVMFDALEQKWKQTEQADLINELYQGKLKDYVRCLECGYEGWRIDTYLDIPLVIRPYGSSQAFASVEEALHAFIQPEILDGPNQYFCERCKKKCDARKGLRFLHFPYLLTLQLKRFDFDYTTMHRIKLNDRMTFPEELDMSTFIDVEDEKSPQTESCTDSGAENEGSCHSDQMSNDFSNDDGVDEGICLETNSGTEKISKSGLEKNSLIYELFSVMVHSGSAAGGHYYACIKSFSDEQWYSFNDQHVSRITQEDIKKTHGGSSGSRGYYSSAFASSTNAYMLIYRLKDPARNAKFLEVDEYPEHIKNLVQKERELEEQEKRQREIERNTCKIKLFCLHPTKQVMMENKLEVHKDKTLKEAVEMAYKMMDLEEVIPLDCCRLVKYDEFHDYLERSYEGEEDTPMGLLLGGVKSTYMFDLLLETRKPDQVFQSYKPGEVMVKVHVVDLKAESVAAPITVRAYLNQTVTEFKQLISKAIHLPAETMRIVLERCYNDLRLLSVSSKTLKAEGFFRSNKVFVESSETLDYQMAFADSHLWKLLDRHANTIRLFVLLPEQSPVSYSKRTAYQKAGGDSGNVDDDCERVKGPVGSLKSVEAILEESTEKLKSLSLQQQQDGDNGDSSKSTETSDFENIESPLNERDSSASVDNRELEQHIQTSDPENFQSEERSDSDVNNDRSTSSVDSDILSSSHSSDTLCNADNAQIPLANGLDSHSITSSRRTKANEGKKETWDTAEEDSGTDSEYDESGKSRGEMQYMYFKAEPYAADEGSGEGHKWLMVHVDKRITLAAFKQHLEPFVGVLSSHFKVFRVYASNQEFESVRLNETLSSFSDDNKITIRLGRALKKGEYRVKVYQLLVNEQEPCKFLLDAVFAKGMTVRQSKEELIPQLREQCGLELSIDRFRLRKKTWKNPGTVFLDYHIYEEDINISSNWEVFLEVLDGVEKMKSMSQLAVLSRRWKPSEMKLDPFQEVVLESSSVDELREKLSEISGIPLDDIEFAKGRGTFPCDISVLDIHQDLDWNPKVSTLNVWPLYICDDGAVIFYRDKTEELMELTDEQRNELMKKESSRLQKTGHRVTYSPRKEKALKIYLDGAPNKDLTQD
Outline: as §1

USP48 = biological target: T3, USP48 (UniProt Q86UV5)
T3 sequence (whole entry): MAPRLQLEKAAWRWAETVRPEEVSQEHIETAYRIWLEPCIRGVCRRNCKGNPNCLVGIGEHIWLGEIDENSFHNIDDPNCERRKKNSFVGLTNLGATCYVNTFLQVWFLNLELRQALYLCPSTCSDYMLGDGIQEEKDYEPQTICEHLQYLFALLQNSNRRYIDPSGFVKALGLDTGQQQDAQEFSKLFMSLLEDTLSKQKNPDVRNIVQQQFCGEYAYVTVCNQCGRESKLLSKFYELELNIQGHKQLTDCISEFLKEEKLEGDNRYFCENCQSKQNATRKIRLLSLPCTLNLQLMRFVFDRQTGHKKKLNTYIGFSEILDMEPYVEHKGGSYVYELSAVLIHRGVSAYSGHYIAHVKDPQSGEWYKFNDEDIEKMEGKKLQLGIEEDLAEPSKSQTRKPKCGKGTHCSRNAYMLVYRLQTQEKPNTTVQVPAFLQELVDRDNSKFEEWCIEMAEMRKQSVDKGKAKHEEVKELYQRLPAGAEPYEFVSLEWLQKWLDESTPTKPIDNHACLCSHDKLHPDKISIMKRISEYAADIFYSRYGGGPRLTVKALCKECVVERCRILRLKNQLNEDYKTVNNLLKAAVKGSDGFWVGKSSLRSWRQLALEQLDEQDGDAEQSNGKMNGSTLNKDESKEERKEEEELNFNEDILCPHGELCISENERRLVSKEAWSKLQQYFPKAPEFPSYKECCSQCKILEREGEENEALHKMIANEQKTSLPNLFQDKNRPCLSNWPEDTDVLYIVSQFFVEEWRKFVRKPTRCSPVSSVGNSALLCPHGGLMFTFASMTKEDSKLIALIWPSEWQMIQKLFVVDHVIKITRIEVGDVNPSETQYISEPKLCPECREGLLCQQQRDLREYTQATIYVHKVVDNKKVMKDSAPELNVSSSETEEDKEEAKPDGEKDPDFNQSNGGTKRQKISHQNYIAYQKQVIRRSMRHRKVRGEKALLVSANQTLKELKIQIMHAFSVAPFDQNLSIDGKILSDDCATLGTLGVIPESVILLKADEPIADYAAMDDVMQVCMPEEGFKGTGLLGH
Outline: as §1

USP5 = biological target: T4, USP5 (UniProt P45974)
T4 sequence (whole entry): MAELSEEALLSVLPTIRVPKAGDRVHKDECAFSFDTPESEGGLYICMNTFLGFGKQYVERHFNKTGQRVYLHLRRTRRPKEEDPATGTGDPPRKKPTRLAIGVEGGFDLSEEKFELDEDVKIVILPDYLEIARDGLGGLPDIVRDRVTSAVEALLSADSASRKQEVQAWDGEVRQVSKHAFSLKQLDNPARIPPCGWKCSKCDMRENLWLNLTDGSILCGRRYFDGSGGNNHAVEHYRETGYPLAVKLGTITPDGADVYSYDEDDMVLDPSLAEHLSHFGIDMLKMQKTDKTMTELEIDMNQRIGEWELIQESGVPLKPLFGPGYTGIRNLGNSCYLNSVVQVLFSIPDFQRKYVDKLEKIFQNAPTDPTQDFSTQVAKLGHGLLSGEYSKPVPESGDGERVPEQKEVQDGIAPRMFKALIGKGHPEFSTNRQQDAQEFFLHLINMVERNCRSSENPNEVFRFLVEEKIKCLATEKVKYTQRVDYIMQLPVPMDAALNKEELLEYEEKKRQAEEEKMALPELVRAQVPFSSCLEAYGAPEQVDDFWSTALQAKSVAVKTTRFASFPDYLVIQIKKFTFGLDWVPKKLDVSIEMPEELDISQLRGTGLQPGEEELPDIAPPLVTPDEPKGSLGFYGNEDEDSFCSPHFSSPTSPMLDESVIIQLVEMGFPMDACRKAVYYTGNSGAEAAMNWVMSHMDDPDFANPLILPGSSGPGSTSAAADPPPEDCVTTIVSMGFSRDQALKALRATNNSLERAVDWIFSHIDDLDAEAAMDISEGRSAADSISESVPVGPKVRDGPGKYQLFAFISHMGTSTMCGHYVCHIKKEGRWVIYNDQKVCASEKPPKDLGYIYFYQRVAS
Outline: as §1

USP54 = USP54 (UniProt Q70EL1)
Outline: as §1

USP7 = USP7 (UniProt Q93009)
Outline: as §1

USP8 = biological target: T5, USP8 (UniProt P40818)
T5 sequence (whole entry): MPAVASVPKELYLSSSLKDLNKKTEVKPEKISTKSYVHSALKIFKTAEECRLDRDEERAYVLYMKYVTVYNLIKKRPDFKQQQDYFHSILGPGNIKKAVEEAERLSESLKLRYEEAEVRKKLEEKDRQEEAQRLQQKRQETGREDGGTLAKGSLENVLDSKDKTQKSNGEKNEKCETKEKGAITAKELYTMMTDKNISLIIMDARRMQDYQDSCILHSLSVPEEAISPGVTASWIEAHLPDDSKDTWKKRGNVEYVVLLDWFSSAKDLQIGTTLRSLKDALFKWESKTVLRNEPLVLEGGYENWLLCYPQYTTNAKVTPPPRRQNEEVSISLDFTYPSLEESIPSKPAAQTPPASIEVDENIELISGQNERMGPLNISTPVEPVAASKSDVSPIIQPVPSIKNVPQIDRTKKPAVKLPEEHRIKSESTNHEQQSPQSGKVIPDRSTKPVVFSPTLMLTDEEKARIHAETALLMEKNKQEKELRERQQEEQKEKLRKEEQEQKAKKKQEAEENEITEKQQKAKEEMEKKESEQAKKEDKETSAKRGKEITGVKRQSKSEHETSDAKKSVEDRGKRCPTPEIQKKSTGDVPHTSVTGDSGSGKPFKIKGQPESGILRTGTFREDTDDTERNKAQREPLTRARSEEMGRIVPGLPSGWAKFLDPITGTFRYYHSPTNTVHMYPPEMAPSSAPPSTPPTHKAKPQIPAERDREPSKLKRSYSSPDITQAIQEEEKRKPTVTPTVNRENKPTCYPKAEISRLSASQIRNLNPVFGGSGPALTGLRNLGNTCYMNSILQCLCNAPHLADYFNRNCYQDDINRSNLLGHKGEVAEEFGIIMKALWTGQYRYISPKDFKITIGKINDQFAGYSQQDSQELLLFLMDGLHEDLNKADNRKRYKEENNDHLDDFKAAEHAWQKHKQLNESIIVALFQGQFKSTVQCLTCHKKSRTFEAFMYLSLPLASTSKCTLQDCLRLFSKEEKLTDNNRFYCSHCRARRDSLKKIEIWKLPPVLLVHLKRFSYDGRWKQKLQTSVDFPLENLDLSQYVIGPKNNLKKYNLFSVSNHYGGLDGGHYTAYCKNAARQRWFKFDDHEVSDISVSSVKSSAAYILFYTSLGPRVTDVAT
Outline: as §1

USP9X = USP9X (UniProt Q93008)
Outline: as §1

UniProt O00487 = biological target: UniProt O00487
Outline: as §1

Measured: log2 ratio of Biotin-Ahx-Ub-VS probe labelling

Chain of UniProt O00487 (O00487 whole entry): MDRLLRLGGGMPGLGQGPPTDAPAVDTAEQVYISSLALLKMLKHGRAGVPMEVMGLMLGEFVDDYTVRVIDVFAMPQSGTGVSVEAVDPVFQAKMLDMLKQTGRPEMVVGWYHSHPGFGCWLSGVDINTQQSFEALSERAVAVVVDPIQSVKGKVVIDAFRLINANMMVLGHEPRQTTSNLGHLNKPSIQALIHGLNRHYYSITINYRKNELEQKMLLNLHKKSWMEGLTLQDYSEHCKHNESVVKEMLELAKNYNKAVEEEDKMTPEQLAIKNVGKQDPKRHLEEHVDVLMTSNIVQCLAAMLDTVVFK
Chain of USP7 (Q93009 whole entry, looked up): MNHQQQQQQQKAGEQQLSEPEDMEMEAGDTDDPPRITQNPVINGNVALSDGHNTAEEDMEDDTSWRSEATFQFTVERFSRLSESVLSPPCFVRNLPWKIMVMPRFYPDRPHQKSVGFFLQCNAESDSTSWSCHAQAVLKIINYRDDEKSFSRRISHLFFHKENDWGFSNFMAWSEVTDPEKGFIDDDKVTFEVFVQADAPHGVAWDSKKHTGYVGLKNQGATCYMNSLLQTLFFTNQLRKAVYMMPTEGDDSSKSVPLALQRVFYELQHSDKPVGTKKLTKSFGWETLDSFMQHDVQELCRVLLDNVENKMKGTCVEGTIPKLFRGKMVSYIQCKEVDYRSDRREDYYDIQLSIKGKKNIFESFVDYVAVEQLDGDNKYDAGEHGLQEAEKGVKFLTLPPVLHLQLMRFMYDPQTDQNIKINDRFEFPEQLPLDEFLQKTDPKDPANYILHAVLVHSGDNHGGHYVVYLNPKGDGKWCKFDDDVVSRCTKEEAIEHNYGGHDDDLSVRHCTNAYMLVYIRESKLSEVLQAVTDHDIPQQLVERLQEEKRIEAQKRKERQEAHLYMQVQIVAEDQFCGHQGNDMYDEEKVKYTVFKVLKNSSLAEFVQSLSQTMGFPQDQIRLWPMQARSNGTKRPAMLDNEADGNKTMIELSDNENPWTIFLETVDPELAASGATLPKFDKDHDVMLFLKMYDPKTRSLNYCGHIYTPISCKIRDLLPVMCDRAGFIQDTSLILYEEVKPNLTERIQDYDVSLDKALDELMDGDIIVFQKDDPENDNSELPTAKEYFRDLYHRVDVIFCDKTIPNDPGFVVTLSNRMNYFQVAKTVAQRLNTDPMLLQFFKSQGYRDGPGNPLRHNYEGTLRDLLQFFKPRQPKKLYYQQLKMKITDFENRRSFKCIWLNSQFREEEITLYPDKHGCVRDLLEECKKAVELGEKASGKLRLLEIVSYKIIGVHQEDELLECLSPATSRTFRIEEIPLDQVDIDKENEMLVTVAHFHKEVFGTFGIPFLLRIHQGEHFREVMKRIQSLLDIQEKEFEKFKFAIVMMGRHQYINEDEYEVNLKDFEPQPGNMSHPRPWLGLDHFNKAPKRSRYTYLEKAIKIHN
Chain of USP9X (Q93008 whole entry): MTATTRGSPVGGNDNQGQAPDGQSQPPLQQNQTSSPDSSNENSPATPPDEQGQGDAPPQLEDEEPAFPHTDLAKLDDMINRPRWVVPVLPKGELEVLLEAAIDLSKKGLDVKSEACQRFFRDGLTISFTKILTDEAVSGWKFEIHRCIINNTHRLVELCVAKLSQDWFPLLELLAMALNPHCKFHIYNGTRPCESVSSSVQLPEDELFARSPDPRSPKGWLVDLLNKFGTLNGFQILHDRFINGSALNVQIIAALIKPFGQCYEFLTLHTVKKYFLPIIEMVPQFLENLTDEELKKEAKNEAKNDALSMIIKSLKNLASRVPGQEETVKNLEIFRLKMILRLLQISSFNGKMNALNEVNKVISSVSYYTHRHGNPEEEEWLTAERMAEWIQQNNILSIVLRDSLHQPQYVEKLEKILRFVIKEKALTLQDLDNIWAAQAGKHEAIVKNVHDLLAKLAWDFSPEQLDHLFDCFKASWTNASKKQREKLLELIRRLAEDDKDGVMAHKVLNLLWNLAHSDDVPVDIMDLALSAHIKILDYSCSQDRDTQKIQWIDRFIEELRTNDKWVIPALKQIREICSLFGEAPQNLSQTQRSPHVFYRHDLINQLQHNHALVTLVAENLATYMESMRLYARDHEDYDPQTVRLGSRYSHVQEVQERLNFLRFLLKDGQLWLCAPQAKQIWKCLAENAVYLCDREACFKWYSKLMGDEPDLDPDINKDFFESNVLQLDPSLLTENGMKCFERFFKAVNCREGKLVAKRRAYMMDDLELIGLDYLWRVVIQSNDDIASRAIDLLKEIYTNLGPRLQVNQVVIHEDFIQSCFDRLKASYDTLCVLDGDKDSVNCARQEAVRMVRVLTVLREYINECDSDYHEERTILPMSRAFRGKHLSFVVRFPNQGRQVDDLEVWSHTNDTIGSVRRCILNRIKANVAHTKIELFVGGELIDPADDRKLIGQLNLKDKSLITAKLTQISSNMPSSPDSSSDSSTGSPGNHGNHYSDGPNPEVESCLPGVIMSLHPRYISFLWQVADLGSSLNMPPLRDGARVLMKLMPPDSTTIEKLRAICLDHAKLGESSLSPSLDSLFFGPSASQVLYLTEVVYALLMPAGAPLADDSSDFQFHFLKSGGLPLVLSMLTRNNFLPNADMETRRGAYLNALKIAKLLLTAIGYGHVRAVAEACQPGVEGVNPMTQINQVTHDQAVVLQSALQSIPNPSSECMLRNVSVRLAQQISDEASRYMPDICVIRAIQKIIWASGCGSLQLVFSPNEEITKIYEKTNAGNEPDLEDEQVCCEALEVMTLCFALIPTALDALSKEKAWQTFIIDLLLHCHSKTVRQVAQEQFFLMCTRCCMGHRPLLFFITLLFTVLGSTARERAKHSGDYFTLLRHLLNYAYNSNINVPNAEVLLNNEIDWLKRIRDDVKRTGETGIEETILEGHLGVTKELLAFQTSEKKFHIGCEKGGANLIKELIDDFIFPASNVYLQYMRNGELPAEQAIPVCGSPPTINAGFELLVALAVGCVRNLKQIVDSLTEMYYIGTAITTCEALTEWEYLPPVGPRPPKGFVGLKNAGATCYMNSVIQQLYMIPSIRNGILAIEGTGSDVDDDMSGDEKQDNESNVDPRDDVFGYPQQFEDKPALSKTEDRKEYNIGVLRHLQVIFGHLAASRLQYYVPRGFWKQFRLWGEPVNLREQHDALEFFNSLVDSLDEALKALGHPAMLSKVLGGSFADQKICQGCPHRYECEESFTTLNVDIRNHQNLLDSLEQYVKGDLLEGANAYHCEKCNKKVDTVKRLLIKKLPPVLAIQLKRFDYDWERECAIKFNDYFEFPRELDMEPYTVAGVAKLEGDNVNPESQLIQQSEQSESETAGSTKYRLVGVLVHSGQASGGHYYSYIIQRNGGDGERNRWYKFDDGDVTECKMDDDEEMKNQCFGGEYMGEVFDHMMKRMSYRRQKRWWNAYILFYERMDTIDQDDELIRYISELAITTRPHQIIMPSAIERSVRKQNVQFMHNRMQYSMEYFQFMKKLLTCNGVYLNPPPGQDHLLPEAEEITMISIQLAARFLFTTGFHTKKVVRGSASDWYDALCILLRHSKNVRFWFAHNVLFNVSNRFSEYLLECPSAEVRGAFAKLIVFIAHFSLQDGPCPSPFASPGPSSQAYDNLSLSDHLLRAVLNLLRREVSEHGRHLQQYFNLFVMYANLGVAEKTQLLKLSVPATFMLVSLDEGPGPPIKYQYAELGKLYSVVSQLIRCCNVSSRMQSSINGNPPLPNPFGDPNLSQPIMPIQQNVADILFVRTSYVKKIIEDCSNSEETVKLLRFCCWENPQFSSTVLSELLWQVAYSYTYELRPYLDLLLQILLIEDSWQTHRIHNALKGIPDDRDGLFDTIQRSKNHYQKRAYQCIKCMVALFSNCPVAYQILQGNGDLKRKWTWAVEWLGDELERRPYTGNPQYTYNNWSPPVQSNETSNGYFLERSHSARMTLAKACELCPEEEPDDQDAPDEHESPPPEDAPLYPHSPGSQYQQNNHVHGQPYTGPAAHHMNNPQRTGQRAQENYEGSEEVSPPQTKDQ
Chain of USP46 (P62068 whole entry): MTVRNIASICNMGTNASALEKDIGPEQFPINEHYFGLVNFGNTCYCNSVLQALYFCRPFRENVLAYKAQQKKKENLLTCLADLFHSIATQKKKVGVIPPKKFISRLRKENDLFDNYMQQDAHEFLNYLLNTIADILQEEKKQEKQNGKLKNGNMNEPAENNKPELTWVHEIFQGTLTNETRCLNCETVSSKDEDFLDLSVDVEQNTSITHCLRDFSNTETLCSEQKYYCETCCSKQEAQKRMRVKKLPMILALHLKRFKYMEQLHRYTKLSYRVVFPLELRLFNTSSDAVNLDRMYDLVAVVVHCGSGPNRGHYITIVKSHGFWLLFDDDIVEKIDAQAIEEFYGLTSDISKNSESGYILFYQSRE

Cc1ccc(C)c(NC(=O)CCl)c1
inactive: USP42 0.248 | USP46 -0.456 | USP47 -0.823 | USP48 -0.558 | USP5 -0.353 | USP54 -0.00643 | USP7 -0.537 | USP8 -0.263 | USP9X -0.374 | UniProt O00487 -0.102
